Structures are written as SMILES. Results filed as inconclusive are left out. Active and inactive are the calls of the source. Unless noted, calls follow the shape of the dose curve; as a rule, active = well fitted curve in the direction sought with a large enough effect in the repeat runs; inconclusive = weak or mixed curves; inactive = no such curve, though single readings can be large; an effect the other way counts as inactive or inconclusive.

Assay [1] deals with Cytochrome P450 3A4 (Homo sapiens) (UniProt P08684). Briefly: qHTS Assay for Activators of Cytochrome P450 3A4 (AID 885; active = well fitted curve in the direction sought with a large enough effect; an effect the other way counts as inactive or inconclusive; also: nearly all actives have a fitted effect of over 65% in size). In short, it runs like this: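 Activators are scored by enhanced luminescence from CYP3A4 conversion of luciferin-PPXE (25uM, equal to KM) to luciferin, after 60 min at RT with an NADPH-regenerating system.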
The nature of assay [2]: Confirmation and Secondary Assay for Modulators of Hemoglobin Beta Chain Splicing at IVS2 654 locus (AID 910; active = well fitted curve in the direction sought with a large enough effect; an effect the other way counts as inactive or inconclusive;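 also: per-well total GFP intensity by laser scanning cytometry after 2-day treatment; % of control where 0% means no effect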). In short, it runs like this: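 HeLa cells stably carrying EGFP interrupted by mutant beta-globin IVS2-654 intron (CMV-driven) were treated with compound for 2 days at 37C; corrected splicing was scored as total peak GFP intensity per well (488 nm excitation, 500-520 nm emission).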

Assay [3] can be described thus: Confirmation and Secondary Assay for Modulators of Hemoglobin Beta Chain Splicing at IVS2 705 locus (AID 930; active = well fitted curve in the direction sought with a large enough effect; an effect the other way counts as inactive or inconclusive;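 also: HeLa cells stably expressing the EGFP-705 splicing reporter; GFP fluorescence per well restored by corrected splicing of the IVS2-705 intron in EGFP; % of control where 0% means no effect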). Summed up:
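Fluorescence gain (488 nm laser, 500-520 nm PMT) reflects restored correct splicing of a mutant IVS2-705 intron inside EGFP in stably transfected HeLa cells after 2-day compound treatment.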

The nature of assay [4]: qHTS Assay for Lipid Storage Modulators (AID 1519; calls by dose curve; as to activity change, negative = inhibition: % is scaled to controls: 0 for no effect and ±100 for the full control effect). The conditions noted are these: Drosophila S3 cells, BODIPY lipid droplet/cell ratio, laser cytometry, cells loaded with oleic acid; for activity change, negative = inhibition: at 57.5 µM (top of the series). Summed up: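 Cells seeded at 5,000 per well were treated with compounds over a concentration series and loaded with oleic acid (400 uM, as added). Lipid droplet fluorescence (488 nm excitation, 500-530 nm channel) was read by laser-scanning cytometry and normalized to 20 uM Triacsin C.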

For assay [5], the target named is Cytochrome P450 2D6 (Homo sapiens) (UniProt P10635). Description: Cytochrome P450 family 2 subfamily D member 6 (CYP2D6) small molecule antagonists: luciferase biochemical (cell-free) qHTS assay (AID 1645840). Also: nearly all actives have a fitted effect of over 55% in size. Also: potency is read from the fitted curve at half-maximal effect. As to activity change, negative = inhibition: % is scaled to controls: 0 for no effect and ±100 for the full control effect. Summed up: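 P450-Glo CYP2D6 system: proluciferin substrate converted by enzyme to luciferin, read by luminescence proportional to activity. Enzyme-substrate mix with compound 10 min at room temperature, then NADPH regeneration 1 h before detection reagent.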
(In general: In qHTS, concentration-response curves come from the screen itself.)

Assay [6] addresses Cytochrome P450 3A4 (Homo sapiens) (UniProt P08684). Description: Cytochrome P450 family 3 subfamily A member 4 (CYP3A4) small molecule antagonists: luciferase qHTS assay (AID 1645841). Also: nearly all actives have a fitted effect of over 45% in size. Also: potency is read from the fitted curve at half-maximal effect. Summed up:
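P450-Glo CYP3A4 enzyme with proluciferin substrate was preincubated with DMSO-dissolved compounds for 10 min at room temperature. NADPH regeneration solution started a 1 h reaction. Detection reagent stopped it, and luminescence was read after 20 min.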

Assay [7] deals with Cytochrome P450 2C9 (Homo sapiens) (UniProt P11712). Description: Cytochrome P450 family 2 subfamily C member 9 (CYP2C9) small molecule antagonists: luciferase biochemical (cell-free) qHTS assay (AID 1645842). Also: nearly all actives have a fitted effect of over 55% in size. Also: potency is read from the fitted curve at half-maximal effect. As to activity change, negative = inhibition: % is scaled to controls: 0 for no effect and ±100 for the full control effect. In short, it runs like this: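 P450-Glo CYP2C9 system: proluciferin substrate with enzyme in mix containing 0.4% BSA, 10 min at room temperature, then NADPH regeneration solution added and incubated 1 h at 37C. Detection reagent stopped reaction; luminescence read after 20 min as RLU.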

Setting [8] is: measured here: cell count channel max response.
[9] abbreviates: measured here: lipid channel max response.

Sequence of Cytochrome P450 2C9 (Homo sapiens) (P11712 whole entry, looked up): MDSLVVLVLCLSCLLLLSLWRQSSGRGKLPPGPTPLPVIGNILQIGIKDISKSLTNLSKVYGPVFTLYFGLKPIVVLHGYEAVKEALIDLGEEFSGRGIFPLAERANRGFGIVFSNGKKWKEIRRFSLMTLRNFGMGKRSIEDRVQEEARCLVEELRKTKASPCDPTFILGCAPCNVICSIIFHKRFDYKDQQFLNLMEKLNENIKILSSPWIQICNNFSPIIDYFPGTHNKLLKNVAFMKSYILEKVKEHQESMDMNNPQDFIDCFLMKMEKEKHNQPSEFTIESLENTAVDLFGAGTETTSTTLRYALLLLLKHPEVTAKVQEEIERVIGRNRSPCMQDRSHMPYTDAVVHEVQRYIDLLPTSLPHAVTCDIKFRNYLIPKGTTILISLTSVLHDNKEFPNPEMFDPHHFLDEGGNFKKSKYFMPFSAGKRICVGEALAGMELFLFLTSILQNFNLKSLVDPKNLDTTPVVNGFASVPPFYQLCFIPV
Sequence of Cytochrome P450 3A4 (Homo sapiens) (P08684 whole entry, looked up): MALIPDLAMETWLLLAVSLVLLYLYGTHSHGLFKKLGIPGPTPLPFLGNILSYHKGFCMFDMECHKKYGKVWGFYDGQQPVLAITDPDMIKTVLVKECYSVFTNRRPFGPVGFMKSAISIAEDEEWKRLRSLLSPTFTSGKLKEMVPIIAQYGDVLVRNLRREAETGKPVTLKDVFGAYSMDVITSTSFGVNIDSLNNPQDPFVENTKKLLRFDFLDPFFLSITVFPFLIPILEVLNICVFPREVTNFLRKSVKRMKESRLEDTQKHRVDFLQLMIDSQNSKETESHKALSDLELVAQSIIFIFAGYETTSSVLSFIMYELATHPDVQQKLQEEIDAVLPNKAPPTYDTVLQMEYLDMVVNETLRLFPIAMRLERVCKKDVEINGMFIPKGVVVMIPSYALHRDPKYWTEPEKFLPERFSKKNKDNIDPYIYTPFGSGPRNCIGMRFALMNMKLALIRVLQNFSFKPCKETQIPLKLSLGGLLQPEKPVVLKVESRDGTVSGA
Sequence of Cytochrome P450 2D6 (Homo sapiens) (P10635 whole entry, looked up): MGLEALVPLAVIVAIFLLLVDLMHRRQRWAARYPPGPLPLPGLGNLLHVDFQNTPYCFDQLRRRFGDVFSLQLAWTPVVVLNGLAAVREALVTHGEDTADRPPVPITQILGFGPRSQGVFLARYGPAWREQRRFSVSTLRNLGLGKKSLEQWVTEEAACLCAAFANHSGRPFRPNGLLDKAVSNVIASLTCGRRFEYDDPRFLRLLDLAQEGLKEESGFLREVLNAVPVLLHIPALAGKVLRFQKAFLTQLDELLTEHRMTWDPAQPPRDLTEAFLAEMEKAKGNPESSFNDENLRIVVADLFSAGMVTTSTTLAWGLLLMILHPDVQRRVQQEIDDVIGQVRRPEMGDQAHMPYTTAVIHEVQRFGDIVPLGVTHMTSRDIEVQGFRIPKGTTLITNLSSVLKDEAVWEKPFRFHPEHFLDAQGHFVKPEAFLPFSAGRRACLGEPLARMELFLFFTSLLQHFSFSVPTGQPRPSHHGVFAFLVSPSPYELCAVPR

In the case of `NC(C(=O)NC1C(=O)N2C(C(=O)O)=C(Cl)CSC12)c1ccccc1` (stereo not given), the Potency entry in assay [1], in assay [2] and in assay [3] was “inactive” each time. The activity change, negative = inhibition in assay [4] is 8.35% (inactive). The max response is 18.8% in assay [4] (setting [8]) and 24.9% in assay [4] (setting [9]).
For `CC(=O)OCC1OC(Oc2cc(OC(C)=O)c3c(=O)cc(-c4ccc(OC(C)=O)cc4)oc3c2)[C@@H](OC(C)=O)C(OC(C)=O)C1OC(C)=O` (stereo not given in full), the Potency entry in assay [1], in assay [2] and in assay [3] was “inactive” in each case. For the same molecule, in assay [4], the activity change, negative = inhibition is -3.32% (inactive). Moreover, the max response in assay [4] (setting [8]) was -1.21%; in assay [4] (setting [9]), -5.92%.
Take `COC(=O)CCC(C)C1CCC2C3C(O)C[C@@H]4CC(O)CC[C@@]4(C)C3CC(O)[C@]12C` (stereo not given in full): the Potency entry in assay [2] and in assay [3] was “inactive” in each case. Moreover, the activity change, negative = inhibition in assay [4] was 2.8% (inactive). The max response in assay [4] (setting [8]) was -0.322%; in assay [4] (setting [9]), 3.42%.
Consider `COc1cccc(Cn2c(SCC(=O)N3CCN(c4ccc(F)cc4)CC3)nc3ccccc32)c1`, for which the Potency in assay [5] was 10.7 µM (active).
For `CC(=O)OCC1=C(C(=O)O)N2C(=O)C(NC(=O)Cc3cccs3)C2SC1` (stereo not given), the Potency entry in assay [1], in assay [2] and in assay [3] was “inactive” throughout. For the same molecule, the activity change, negative = inhibition in assay [4] is 9.08% (inactive). The max response amounted to 8.85% in assay [4] (setting [8]) and 22% in assay [4] (setting [9]).
In the case of `C#C[C@@]1(O)CCC2C3CCc4cc(O)ccc4C3CC[C@@]21C` (stereo not given in full), the Potency entry in assay [2] and in assay [3] was “inactive” in each case. In assay [4], the activity change, negative = inhibition was 6.48% (inactive). In addition, the results for the max response in assay [4] (setting [8]) and in assay [4] (setting [9]) were 1.86% and 11.2%, respectively.
For the molecule `COc1cc(O)c(C(=O)c2ccccc2)cc1O`, the Potency result in assay [1], in assay [2] and in assay [3] was “inactive” in each case. Moreover, the activity change, negative = inhibition in assay [4] is 2.59% (inactive). Further, the values for the max response in assay [4] (setting [8]) and in assay [4] (setting [9]) were 7.29% and 11.7%, respectively.
Consider `CC(=O)OCC(=O)[C@@]1(O)CCC2C3CC(C)C4=CC(=O)C=CC4(C)C3C(O)CC21C` (stereo not given in full), for which the Potency entry in assay [1], in assay [2] and in assay [3] was “inactive” throughout. Moreover, in assay [4], the activity change, negative = inhibition was 2.16% (inactive). The max response in assay [4] (setting [8]) is -9.81%; in assay [4] (setting [9]), -3.93%.
`CCC(C)C(=O)OC1CC(C)C=C2C=CC(C)C(CCC3CC(O)CC(=O)O3)C21` (stereo not given): the Potency result in assay [2] and in assay [3] was “inactive” throughout. The activity change, negative = inhibition in assay [4] was 5.56% (inactive). Further, the max response in assay [4] (setting [8]) came to 0.727%; in assay [4] (setting [9]), 5.38%.
In the case of `CC(=O)O[C@@]1(C(C)=O)CCC2C3C=C(C)C4=CC(=O)CCC4(C)C3CCC21C` (stereo not given in full), the Potency result in assay [2] and in assay [3] was “inactive” throughout. Also, the activity change, negative = inhibition in assay [4] is 3.94% (inactive). The max response in assay [4] (setting [8]) came to 7.28%; in assay [4] (setting [9]) it was 12.7%.
Regarding `CC(CN(C)C)CN1c2ccccc2Sc2ccccc21` (stereo not given), the Potency result in assay [2] and in assay [3] was “inactive” throughout. In assay [4], the activity change, negative = inhibition is 6.07% (inactive). The values for the max response in assay [4] (setting [8]) and in assay [4] (setting [9]) were -0.564% and 10.9%, respectively.
Take `Nc1c(-c2nc(-c3ccc4c(c3)OCO4)cs2)c2ccccn2c1C(=O)c1ccccc1`: the Potency result in assay [5] was “inactive”.
For the molecule `C[S+](=O)([O-])Nc1ccc(-c2ccc3nc(-c4ccc(OC(F)(F)F)cc4)[nH]c3c2)cc1`, the Potency result in assay [5] and in assay [6] was “inactive” throughout.
On to `OC[C@H]1O[C@@H]2O[C@H]3[C@H](O)[C@@H](O)[C@@H](O[C@H]4[C@H](O)[C@@H](O)[C@@H](O[C@H]5[C@H](O)[C@@H](O)[C@@H](O[C@H]6[C@H](O)[C@@H](O)[C@@H](O[C@H]7[C@H](O)[C@@H](O)[C@@H](O[C@H]1[C@H](O)[C@@H]2O)O[C@@H]7CO)O[C@@H]6CO)O[C@@H]5CO)O[C@@H]4CO)O[C@@H]3CO`, for which the Potency entry in assay [5], in assay [6] and in assay [7] was “inactive” throughout.
As for `N#Cc1ccccc1Cn1nnc2c(=O)[nH]c(C3CCCN(S(=O)(=O)c4ccc(F)cc4)C3)nc21` (stereo not given), the Potency in assay [5] was 0.849 µM (active); in assay [7], 1.69 µM (active).
On to `Cc1nc2c3ccccc3nc(NNC(=O)CCC(=O)N3CCN(c4ccccc4)CC3)n2n1`, for which, in assay [5], the Potency result is “inactive”.
With `c1ccc(Cn2c(-c3ccc(OC[C@H](C4CCNCC4)n4c(-c5ccccc5)nc5ccccc54)cc3)nc3ccccc32)cc1`, the Potency in assay [5] was 12 µM (active).
Take `CCc1ccc(CNC(=O)C2CCCN(c3nnc(C)c4c(C)n(-c5ccccc5)nc34)C2)cc1` (stereo not given): the Potency in assay [5] was 10.7 µM (active); in assay [6], 1.9 µM (active); in assay [7] it was 8.49 µM (active).
`CCN(CC)S(=O)(=O)c1ccc2c(c1)nc(CN(C)C(=O)Nc1cccc(Cl)c1)n2C`: the Potency in assay [5] is 26.8 µM (active); in assay [7] it was 0.849 µM (active).
For `CC(=O)C1(O)Cc2c(O)c3c(c(O)c2C(OC2CC(N)C(O)C(C)O2)C1)C(=O)c1ccccc1C3=O` (stereo not given), the Potency in assay [5] was 12 µM (active).
In the case of `Cc1cccc(C)c1NC(=O)Cn1cc(C(=O)c2ccco2)c2ccccc21`, the Potency in assay [5] was 9.52 µM (active); in assay [7] it was 3.79 µM (active).
As to `Cc1nn(CC(=O)NCCc2ccccc2)c(=O)c2c1sc1ccccc12`, the Potency in assay [5] was 12 µM (active).
`CC1=C(C(=O)Nc2nnc(C)s2)C(c2ccccc2Cl)N=C(Nc2nc3ccccc3o2)N1` (stereo not given): the Potency result in assay [5] is “inactive”.
In the case of `CCn1cc2nc(SCC(=O)Nc3ccc(OC)c(OC)c3)n(Cc3ccc(Cl)cc3)c(=O)c2n1`, the Potency in assay [5] was 9.52 µM (active); in assay [7], 3.79 µM (active).
On to `CC(C)OCc1cc(CN2CCN(c3ccccc3)CC2)c(O)c2ncccc12`, for which the Potency result in assay [5] and in assay [6] was “inactive” in each case.
For `CCc1ccc(C(=O)c2cn(CC(=O)Nc3ccc(OC)c(OC)c3)c3ccc(C)cc3c2=O)cc1`, in assay [5], the Potency entry is “inactive”.
As for `CCC(Sc1nc2ccccc2c2nc(CCn3cncc3C)nn12)C(=O)Nc1cccc(OC)c1` (stereo not given), the Potency in assay [5] was 12 µM (active); in assay [7] it was 1.9 µM (active).
As for `CCOC(=O)c1ccc(NC(=O)c2cc(=O)c3ccc(C)c(C)c3o2)cc1`, the Potency entry in assay [5] is “inactive”.
For the molecule `CC1(C#N)CCN(c2c(C(=O)N3CCN(C(=O)C4CC4)CC3)cnc3c(F)cc(F)cc23)CC1`, the Potency entry in assay [5] was “inactive”. Also, the Potency in assay [7] was 12 µM (active).
As for `CCc1ccc(CN(Cc2ccco2)C(=O)COc2ccccc2Cl)cc1`, in assay [5], the Potency is 7.56 µM (active).
Turning to `CCn1cc(/C=C(\NC(=O)c2ccc(C)cc2)C(=O)NCCCn2ccnc2)c2ccccc21`, the Potency is 0.169 µM (active) in assay [5] and 1.34 µM (active) in assay [7].
Consider `Cc1onc(-c2ccccc2Cl)c1C(=O)Cl`, for which the Potency entry in assay [5] was “inactive”.
Regarding `COc1ccc(NC(=O)C2=C(C)Nc3nc(SCc4ccccc4C)nn3C2c2cc(OC)c(O)c(OC)c2)cc1` (stereo not given), the Potency result in assay [5] and in assay [7] was “inactive” in each case.
With `CC1CCCCC1N(Cc1ccccc1)[S+](=O)([O-])c1ccc([S+](=O)([O-])N(C)C)cc1` (stereo not given), in assay [5], the Potency result is “inactive”.
Take `CN[C@H](CC(C)C)C(=O)N[C@H]1C(=O)N[C@@H](CC(N)=O)C(=O)N[C@H]2C(=O)N[C@H]3C(=O)N[C@H](C(=O)N[C@H](C(=O)O)c4cc(O)cc(O)c4-c4cc3ccc4O)[C@H](O)c3ccc(c(Cl)c3)Oc3cc2cc(c3O[C@@H]2OC(CO)[C@@H](O)[C@H](O)[C@@H]2O[C@H]2C[C@](C)(N)[C@H](O)[C@H](C)O2)Oc2ccc(cc2Cl)[C@H]1O` (stereo not given in full): the Potency entry in assay [5] and in assay [6] was “inactive” throughout.

The record behind these values is PubChem BioAssay (NCATS).
